Measured values: the supplement of paper PMC10849652
Of roughly 7,900 targets only a part is listed; those with a hit were picked by preference. About 0.6% of all pairs of compound and target were hits.

Experiments:
Assay in all cases: log2 fold change, soluble protein after heating vs DMSO (PISA); higher = thermal stabilisation; K562 cells, 10 uM, 30 min; active = over 0.2 and 3.5 SD of the protein, either way, in both replicates (recomputed)
[1] = compound: CC1=C(C=C(C=C1)NC(=O)C2=CC(=CC=C2)C(C)(C)C#N)NC3=CC4=C(C=C3)N=CN(C4=O)C
Method in brief: (§1)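 K562 cells (2×10^6 cells/mL) were treated with 10 μM compound for 30 min, and aliquots were heated for 3 min over 48°C-58°C. Pooled aliquots were extracted in PBS with 0.5% NP-40 at 4°C, and the supernatant after 21,000xg for 90 min was measured by TMTpro 16plex LC-MS/MS with channel sums equalised. Reported thermal stability, relative to control samples and from duplicates, is a log2 fold change.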

[2] = compound: CC1=C(C=C(C=C1)NC(=O)C2=CC(=CC=C2)N(C)C)NC(=O)C3=CC=C(C=C3)O
Method in brief: as §1

[3] = compound: CC1=CC=C(C=C1)SC2=C3C=C(SC3=CN=C2)C(=O)N
Method in brief: as §1

[4] = compound: CC1=NC(=CC=C1)C2=C(N=C(N2)C(C)(C)C)C3=CC4=NC=CN=C4C=C3
Method in brief: as §1

Nexturastat A = compound: CCCCN(Cc1ccc(C(=O)NO)cc1)C(=O)Nc1ccccc1 [Nexturastat A]
Method in brief: as §1

vemurafenib = compound: CCCS(=O)(=O)Nc1ccc(F)c(C(=O)c2c[nH]c3ncc(-c4ccc(Cl)cc4)cc23)c1F [vemurafenib]
Method in brief: as §1

[5] = compound: CCCS(=O)(=O)Nc1ccc(F)c(C(=O)c2c[nH]c3ncc(Cl)cc23)c1F
Method in brief: as §1

[6] = compound: CCCc1cc(C)[nH]c(=O)c1CNC(=O)c1cc(-c2ccnc(N3CCN(C)CC3)c2)cc2c1cnn2C(C)C
Method in brief: as §1

givinostat = compound: CCN(CC)Cc1ccc2cc(COC(=O)Nc3ccc(C(=O)NO)cc3)ccc2c1 [givinostat]
Method in brief: as §1

barasertib = compound: CCN(CCCOc1ccc2c(Nc3cc(CC(=O)Nc4cccc(F)c4)[nH]n3)ncnc2c1)CCOP(=O)(O)O [barasertib]
Method in brief: as §1

[7] = compound: CC[C@@H]1C(=O)N(C)c2cnc(Nc3ccc(C(=O)NC4CCN(C)CC4)cc3OC)nc2N1C1CCCC1
Method in brief: as §1

volasertib = compound: CC[C@@H]1C(=O)N(C)c2cnc(Nc3ccc(C(=O)N[C@H]4CC[C@H](N5CCN(CC6CC6)CC5)CC4)cc3OC)nc2N1C(C)C [volasertib]
Method in brief: as §1

[8] = compound: CC[C@H](C)N1C=C(C2=C(C=C(C=C21)C3=CN=C(C=C3)N4CCNCC4)C(=O)NCC5=C(C=C(NC5=O)C)C)C
Method in brief: as §1

epoxomicin = compound: CC[C@H](C)[C@@H](C(=O)N[C@@H]([C@@H](C)O)C(=O)N[C@@H](CC(C)C)C(=O)[C@]1(CO1)C)NC(=O)[C@H]([C@@H](C)CC)N(C)C(=O)C [epoxomicin]
Method in brief: as §1

[9] = compound: CCn1c(C(=O)N(C2CC2)C2CC2)cc2c3c(ncn3C)c(Nc3cc(C)n(C)n3)nc21
Method in brief: as §1

[10] = compound: CCn1cc(-c2ccnc3[nH]c(-c4cccc(CN(C)C)c4)cc23)c(-c2ccc(NC(=O)N(C)C)cc2)n1
Method in brief: as §1

[11] = compound: CN(C)CC(=O)Nc1ccc2[nH]c(=O)c3ccccc3c2c1
Method in brief: as §1

rosiglitazone = compound: CN(CCOC1=CC=C(C=C1)C[C@H]2C(=O)NC(=O)S2)C3=CC=CC=N3 (racemic) [rosiglitazone]
Method in brief: as §1

[12] = compound: CN1C2=C(C3=C1C(=O)N(N=C3)CC4=CC(=CC=C4)N)SC(=C2)S(=O)C
Method in brief: as §1

[13] = compound: CN1CCC(CNc2ccc3ncc(-c4cccc(OC(F)(F)F)c4)n3n2)CC1
Method in brief: as §1

Measured: log2 fold change

CNN2 (UniProt Q99439)
active: volasertib -0.354
inactive: [1] 0.034 | [2] -0.037 | [3] 0.035 | [4] 0.023 | Nexturastat A -0.042 | vemurafenib 0.085 | [5] 0.073 | [6] 0.003 | givinostat 0.063 | barasertib 0.077 | [7] -0.149 | [8] 0.058 | epoxomicin 0.106 | [9] -0.044 | [10] 0.03 | [11] 0.023 | rosiglitazone 0.063 | [12] 0.012 | [13] -0.055

CDAN1 (UniProt Q8IWY9)
inactive: [1] 0.039 | [2] 0.046 | [3] -0.071 | [4] -0.022 | Nexturastat A -0.192 | vemurafenib -0.067 | [5] 0.077 | [6] 0.022 | givinostat 0.023 | barasertib 0.002 | [7] -0.079 | volasertib -0.15 | [8] -0.041 | epoxomicin 0.014 | [9] 0.04 | [10] -0.047 | [11] -0.058 | rosiglitazone 0.045 | [12] -0.022 | [13] -0.001

CLSPN (UniProt Q9HAW4)
inactive: [1] -0.048 | [2] 0.003 | [3] -0.025 | [4] -0.035 | Nexturastat A 0.006 | vemurafenib 0.041 | [5] 0 | [6] -0.012 | givinostat -0.032 | barasertib 0.006 | [7] -0.017 | volasertib -0.159 | [8] -0.019 | epoxomicin 0.037 | [9] 0.062 | [10] 0.031 | [11] -0.048 | rosiglitazone -0.016 | [12] 0.04 | [13] -0.02

CHEK1 (UniProt O14757)
Sequence of UniProt O14757 (O14757 whole entry, looked up): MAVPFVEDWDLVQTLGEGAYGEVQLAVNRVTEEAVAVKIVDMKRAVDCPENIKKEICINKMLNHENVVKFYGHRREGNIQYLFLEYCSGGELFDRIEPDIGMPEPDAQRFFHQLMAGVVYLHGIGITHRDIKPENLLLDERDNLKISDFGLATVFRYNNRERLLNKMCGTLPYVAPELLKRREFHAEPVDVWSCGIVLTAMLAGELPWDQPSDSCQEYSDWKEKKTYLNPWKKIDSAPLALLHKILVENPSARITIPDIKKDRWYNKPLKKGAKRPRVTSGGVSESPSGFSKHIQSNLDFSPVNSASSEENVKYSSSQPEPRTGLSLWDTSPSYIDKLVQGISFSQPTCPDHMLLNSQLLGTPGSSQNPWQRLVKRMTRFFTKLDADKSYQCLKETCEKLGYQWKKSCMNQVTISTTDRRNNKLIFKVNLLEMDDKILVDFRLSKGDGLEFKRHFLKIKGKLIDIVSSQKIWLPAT
inactive: [1] -0.023 | [2] -0.013 | [3] 0.05 | [4] 0.037 | Nexturastat A -0.048 | vemurafenib 0.017 | [5] 0 | [6] -0.022 | givinostat 0.029 | barasertib 0.033 | [7] -0.137 | [8] 0.005 | epoxomicin 0.055 | [9] -0.012 | [10] -0.101 | [11] 0.003 | rosiglitazone 0.046 | [12] -0.029 | [13] -0.159
active: volasertib -0.274

CHP1 (UniProt Q99653)
Sequence of UniProt Q99653 (Q99653 whole entry, looked up): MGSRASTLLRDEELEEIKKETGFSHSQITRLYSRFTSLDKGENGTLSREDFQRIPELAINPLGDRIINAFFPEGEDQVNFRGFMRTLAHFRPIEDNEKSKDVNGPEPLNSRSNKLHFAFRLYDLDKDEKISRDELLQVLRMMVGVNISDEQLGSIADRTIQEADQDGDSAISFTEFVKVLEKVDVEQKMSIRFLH
inactive: [1] -0.048 | [2] -0.016 | [3] -0.112 | [4] 0.021 | Nexturastat A 0.016 | vemurafenib 0.141 | [5] -0.042 | [6] 0.008 | givinostat -0.035 | barasertib 0.009 | [7] -0.069 | volasertib -0.036 | [8] 0.033 | epoxomicin 0.061 | [9] -0.006 | [10] -0.007 | [11] 0.063 | rosiglitazone -0.005 | [12] 0.034 | [13] -0.028

COX5A (UniProt P20674)
Sequence of UniProt P20674 (P20674 whole entry, looked up): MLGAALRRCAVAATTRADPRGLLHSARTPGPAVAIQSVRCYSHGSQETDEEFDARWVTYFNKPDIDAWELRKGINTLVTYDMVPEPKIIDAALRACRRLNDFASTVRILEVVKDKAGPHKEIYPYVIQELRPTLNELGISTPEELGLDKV
inactive: [1] -0.005 | [2] -0.074 | [3] 0 | [4] -0.016 | Nexturastat A 0.072 | vemurafenib 0.165 | [5] -0.114 | [6] -0.093 | givinostat -0.092 | barasertib 0.085 | [7] 0.048 | volasertib -0.08 | [8] -0.081 | epoxomicin 0.234 | [9] -0.018 | [10] 0.072 | [11] -0.001 | rosiglitazone -0.042 | [12] -0.063 | [13] 0.269

CLTB (UniProt P09497)
Sequence of UniProt P09497 (P09497 whole entry, looked up): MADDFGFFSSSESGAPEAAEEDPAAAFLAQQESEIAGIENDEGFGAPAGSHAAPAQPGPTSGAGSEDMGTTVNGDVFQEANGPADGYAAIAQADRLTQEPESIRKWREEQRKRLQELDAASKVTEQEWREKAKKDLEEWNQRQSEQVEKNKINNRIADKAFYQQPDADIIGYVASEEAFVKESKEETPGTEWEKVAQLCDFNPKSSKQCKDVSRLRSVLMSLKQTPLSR
inactive: [1] -0.003 | [2] -0.025 | [3] -0.007 | [4] 0.037 | Nexturastat A -0.039 | vemurafenib -0.009 | [5] -0.012 | [6] -0.036 | givinostat 0.047 | barasertib -0.023 | [7] 0.099 | volasertib 0.134 | [8] -0.102 | epoxomicin 0.032 | [9] 0.001 | [10] -0.006 | [11] -0.024 | rosiglitazone -0.013 | [12] -0.064 | [13] 0.106

CDK13 (UniProt Q14004)
inactive: [1] 0.045 | [2] 0.027 | [3] -0.047 | [4] 0.056 | Nexturastat A -0.212 | vemurafenib -0.056 | [5] -0.037 | [6] -0.011 | givinostat -0.021 | barasertib -0.029 | [7] 0.025 | volasertib 0.09 | [8] 0.034 | epoxomicin -0.032 | [9] 0.087 | [10] 0.018 | [11] 0.004 | rosiglitazone -0.002 | [12] 0.233 | [13] -0.047

COPS4 (UniProt Q9BT78)
inactive: [1] -0.001 | [2] -0.019 | [3] 0.019 | [4] 0.033 | Nexturastat A -0.062 | vemurafenib 0.049 | [5] 0.071 | [6] -0.037 | givinostat -0.025 | barasertib -0.002 | [7] -0.045 | volasertib -0.007 | [8] 0.013 | epoxomicin 0.047 | [9] 0.001 | [10] -0.022 | [11] 0.023 | rosiglitazone 0.018 | [12] -0.092 | [13] -0.007

CHMP4C (UniProt Q96CF2)
active: Nexturastat A 0.443
inactive: [1] -0.173 | [2] -0.01 | [3] 0.02 | [4] 0.081 | vemurafenib 0.019 | [5] -0.022 | [6] -0.021 | givinostat -0.07 | barasertib 0.01 | [7] -0.23 | volasertib -0.043 | [8] -0.014 | epoxomicin -0.016 | [9] 0.06 | [10] -0.034 | [11] 0.005 | rosiglitazone 0.028 | [12] -0.206 | [13] -0.089

CLUH, A0A494C0R8
inactive: [1] 0.008 | [2] -0.077 | [3] -0.02 | [4] 0.124 | Nexturastat A 0.068 | vemurafenib -0.121 | [5] -0.072 | [6] 0.016 | givinostat 0.092 | barasertib -0.043 | [7] 0.183 | volasertib 0.42 | [8] 0.006 | epoxomicin -0.017 | [9] 0.066 | [10] 0.078 | [11] 0.116 | rosiglitazone 0.068 | [12] 0.101 | [13] 0.203

CD63 (UniProt P08962)
inactive: [1] -0.007 | [2] 0.056 | [3] 0.004 | [4] 0.009 | Nexturastat A -0.072 | vemurafenib 0.064 | [5] -0.007 | [6] -0.125 | givinostat 0.096 | barasertib -0.025 | [7] -0.013 | volasertib 0.048 | [8] -0.013 | epoxomicin -0.019 | [9] 0.017 | [10] 0.06 | [11] 0.01 | rosiglitazone 0.04 | [12] 0.012 | [13] 0.018

CNOT7 (UniProt Q9UIV1)
inactive: [1] 0.046 | [2] -0.043 | [3] 0.075 | [4] 0.014 | Nexturastat A 0.048 | vemurafenib -0.068 | [5] 0.053 | [6] -0.011 | givinostat -0.026 | barasertib 0.004 | [7] -0.086 | [8] -0.049 | epoxomicin -0.053 | [9] -0.16 | [10] -0.052 | [11] -0.121 | rosiglitazone -0.04 | [12] 0.021 | [13] -0.082
active: volasertib -0.305

CSNK1A1 (UniProt P48729)
Sequence of UniProt P48729 (P48729 whole entry, looked up): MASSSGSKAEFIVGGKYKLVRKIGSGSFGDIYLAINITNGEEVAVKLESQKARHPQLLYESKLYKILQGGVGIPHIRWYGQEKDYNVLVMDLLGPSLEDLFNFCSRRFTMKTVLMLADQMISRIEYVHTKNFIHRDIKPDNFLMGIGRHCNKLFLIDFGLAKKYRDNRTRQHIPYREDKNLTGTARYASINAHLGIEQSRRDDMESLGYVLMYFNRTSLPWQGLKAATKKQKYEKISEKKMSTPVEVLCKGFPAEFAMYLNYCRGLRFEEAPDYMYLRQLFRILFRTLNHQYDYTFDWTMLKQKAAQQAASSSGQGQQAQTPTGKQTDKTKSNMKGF
inactive: [1] -0.021 | [2] 0.03 | [3] -0.006 | [4] -0.12 | Nexturastat A 0.028 | vemurafenib -0.006 | [5] 0 | [6] 0.031 | givinostat 0.037 | barasertib 0 | [7] -0.011 | volasertib -0.117 | [8] 0.057 | epoxomicin 0.046 | [9] -0.016 | [10] 0.008 | [11] -0.179 | rosiglitazone -0.028 | [12] 0.072 | [13] -0.067

CNOT1 (UniProt A5YKK6)
Sequence of UniProt A5YKK6 (A5YKK6 whole entry, looked up): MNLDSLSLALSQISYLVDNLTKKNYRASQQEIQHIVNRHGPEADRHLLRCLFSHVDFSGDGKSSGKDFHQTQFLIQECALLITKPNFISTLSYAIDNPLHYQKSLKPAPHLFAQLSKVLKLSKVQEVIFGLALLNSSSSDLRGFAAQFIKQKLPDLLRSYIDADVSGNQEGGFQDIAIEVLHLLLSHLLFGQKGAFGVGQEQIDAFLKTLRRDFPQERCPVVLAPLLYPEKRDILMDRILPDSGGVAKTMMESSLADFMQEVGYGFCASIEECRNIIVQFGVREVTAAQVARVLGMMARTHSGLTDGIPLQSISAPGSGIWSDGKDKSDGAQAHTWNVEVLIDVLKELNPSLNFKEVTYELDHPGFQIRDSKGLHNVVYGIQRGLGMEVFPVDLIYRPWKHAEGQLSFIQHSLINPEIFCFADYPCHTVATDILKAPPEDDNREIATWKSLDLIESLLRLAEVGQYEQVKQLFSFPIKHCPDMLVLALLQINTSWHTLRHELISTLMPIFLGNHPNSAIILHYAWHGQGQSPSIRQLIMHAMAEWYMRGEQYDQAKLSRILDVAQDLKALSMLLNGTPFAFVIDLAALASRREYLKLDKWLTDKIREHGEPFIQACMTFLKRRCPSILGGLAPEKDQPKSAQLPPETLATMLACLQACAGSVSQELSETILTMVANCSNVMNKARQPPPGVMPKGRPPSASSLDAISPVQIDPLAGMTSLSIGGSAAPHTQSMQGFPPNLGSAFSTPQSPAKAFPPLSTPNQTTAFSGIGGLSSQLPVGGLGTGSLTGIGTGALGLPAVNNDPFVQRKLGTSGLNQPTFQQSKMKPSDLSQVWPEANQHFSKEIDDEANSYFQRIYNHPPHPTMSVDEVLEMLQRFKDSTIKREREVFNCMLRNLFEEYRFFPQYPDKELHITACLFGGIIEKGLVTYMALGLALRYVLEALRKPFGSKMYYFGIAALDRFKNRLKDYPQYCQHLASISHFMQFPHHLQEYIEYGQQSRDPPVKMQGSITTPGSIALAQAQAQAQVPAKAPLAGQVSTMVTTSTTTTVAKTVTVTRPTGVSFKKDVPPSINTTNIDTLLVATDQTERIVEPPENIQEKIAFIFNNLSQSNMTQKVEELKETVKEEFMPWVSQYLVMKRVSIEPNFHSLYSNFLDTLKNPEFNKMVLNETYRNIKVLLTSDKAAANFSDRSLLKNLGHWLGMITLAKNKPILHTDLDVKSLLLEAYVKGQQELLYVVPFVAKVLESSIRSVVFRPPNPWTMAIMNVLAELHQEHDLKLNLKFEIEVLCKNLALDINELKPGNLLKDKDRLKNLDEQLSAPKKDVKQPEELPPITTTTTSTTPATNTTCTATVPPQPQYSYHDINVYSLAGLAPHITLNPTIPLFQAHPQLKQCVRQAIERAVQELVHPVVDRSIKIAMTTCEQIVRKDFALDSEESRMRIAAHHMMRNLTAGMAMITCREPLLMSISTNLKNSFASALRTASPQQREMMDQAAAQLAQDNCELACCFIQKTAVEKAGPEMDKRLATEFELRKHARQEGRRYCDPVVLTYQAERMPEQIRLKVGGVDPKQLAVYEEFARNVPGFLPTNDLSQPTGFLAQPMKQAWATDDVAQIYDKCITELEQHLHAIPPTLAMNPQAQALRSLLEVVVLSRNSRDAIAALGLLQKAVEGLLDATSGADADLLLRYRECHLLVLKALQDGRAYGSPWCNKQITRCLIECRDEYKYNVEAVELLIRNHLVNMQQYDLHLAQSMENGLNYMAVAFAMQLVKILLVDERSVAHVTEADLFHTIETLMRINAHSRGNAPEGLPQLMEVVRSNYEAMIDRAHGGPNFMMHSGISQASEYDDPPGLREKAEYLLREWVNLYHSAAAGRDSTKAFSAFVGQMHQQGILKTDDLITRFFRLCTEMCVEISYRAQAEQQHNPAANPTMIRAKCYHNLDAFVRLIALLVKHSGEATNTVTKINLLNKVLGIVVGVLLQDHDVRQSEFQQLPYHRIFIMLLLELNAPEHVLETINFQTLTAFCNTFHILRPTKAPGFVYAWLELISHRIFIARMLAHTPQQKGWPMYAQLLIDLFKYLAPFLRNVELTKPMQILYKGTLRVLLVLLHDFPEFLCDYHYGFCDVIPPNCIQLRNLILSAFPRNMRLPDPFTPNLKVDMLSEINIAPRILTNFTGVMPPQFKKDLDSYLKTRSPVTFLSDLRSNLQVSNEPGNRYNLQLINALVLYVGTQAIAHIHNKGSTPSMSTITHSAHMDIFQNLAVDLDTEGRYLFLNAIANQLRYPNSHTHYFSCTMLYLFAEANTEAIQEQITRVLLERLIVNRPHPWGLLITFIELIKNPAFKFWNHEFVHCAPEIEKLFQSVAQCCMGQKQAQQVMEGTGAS
active: volasertib -0.312
inactive: [1] 0.016 | [2] -0.007 | [3] -0.027 | [4] 0.014 | Nexturastat A 0.062 | vemurafenib 0.044 | [5] 0.046 | [6] 0.013 | givinostat 0.044 | barasertib 0.044 | [7] -0.051 | [8] 0.056 | epoxomicin -0.028 | [9] -0.028 | [10] 0.028 | [11] 0.061 | rosiglitazone 0.013 | [12] 0.011 | [13] -0.082

CLUH (UniProt O75153)
Sequence of UniProt O75153 (O75153 whole entry, looked up): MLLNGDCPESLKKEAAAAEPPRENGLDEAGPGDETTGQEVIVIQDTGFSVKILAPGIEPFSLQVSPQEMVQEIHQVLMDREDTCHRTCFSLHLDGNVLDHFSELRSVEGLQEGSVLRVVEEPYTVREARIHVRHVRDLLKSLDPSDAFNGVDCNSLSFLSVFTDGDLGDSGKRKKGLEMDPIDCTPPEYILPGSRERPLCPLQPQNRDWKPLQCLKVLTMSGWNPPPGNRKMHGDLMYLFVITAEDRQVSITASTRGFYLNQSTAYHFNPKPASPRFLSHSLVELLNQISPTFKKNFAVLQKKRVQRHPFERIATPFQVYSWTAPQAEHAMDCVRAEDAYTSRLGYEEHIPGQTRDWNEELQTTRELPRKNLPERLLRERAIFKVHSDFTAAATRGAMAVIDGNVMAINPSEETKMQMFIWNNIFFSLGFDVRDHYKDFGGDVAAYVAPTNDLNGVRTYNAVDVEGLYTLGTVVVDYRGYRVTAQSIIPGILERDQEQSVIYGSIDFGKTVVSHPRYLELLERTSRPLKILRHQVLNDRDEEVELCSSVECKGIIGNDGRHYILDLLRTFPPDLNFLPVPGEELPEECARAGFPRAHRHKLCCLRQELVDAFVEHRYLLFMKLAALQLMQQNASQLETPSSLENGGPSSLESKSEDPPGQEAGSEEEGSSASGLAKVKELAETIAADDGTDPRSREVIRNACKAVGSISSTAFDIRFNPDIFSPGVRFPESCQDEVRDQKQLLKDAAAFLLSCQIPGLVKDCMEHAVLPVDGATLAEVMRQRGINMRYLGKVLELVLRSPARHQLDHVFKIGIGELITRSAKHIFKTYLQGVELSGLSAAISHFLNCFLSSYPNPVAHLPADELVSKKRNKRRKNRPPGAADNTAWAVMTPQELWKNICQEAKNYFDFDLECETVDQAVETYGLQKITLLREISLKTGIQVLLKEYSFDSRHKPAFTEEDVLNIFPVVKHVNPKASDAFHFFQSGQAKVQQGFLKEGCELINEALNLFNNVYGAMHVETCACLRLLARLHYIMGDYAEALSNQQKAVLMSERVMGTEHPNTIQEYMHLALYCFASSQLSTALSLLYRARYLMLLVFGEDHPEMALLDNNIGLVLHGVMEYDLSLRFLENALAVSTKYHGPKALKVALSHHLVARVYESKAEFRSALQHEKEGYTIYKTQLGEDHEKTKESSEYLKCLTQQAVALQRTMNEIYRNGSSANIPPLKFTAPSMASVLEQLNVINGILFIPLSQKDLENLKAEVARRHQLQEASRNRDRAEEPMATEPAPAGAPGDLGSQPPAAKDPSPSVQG
active: volasertib 0.632 | [13] 0.387
inactive: [1] -0.017 | [2] -0.08 | [3] -0.002 | [4] -0.072 | Nexturastat A -0.022 | vemurafenib 0.047 | [5] -0.03 | [6] 0.049 | givinostat 0.016 | barasertib 0.033 | [7] 0.225 | [8] 0.015 | epoxomicin -0.028 | [9] 0.047 | [10] -0.113 | [11] 0.094 | rosiglitazone 0.134 | [12] 0.019
